Assays:
Conditions in all cases: concentration: 1 μM, replicates: in singlicate; n = 1
[1] = test system: STK36
[2] = test system: STK39
[3] = test system: SYK
[4] = test system: SgK110
[5] = test system: T1, TAK1
T1 construct: gene MAP3K7

[6] = test system: TAOK1
[7] = test system: TAOK2
[8] = test system: TAOK3
[9] = test system: TBK1
[10] = test system: TEC
[11] = test system: TESK1
[12] = test system: TGFBR1
[13] = test system: TGFBR2
[14] = test system: TIE1
[15] = test system: T2, TIE2
T2 construct: gene TEK

[16] = test system: TLK1
[17] = test system: TLK2
[18] = test system: TNIK
[19] = test system: TNK1
[20] = test system: TNK2
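Note: KINOMEscan kinase panel screen.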

## CN1CCN(Cc2cccc(-c3ccc4c(Nc5ccc(Oc6ccccc6)cc5)ccnc4c3)c2)CC1 [GW578342]
[1]
  %Inh: 0%
[2]
  %Inh: 6%
[3]
  %Inh: 0%
[4]
  %Inh: 6%
[5]
  %Inh: 13%
[6]
  %Inh: 0%
[7]
  %Inh: 0%
[8]
  %Inh: 0%
[9]
  %Inh: 16%
[10]
  %Inh: 70%
[11]
  %Inh: 2%
[12]
  %Inh: 0%
[13]
  %Inh: 0%
[14]
  %Inh: 10%
[15]
  %Inh: 0%
[16]
  %Inh: 78%
[17]
  %Inh: 0%
[18]
  %Inh: 98.8%
[19]
  %Inh: 70%
[20]
  %Inh: 7%

## Cn1cc(-c2[nH]c3cc(NC(=O)[C@H](N)C4CCCCC4)cc4c3c2C=NNC4=O)cn1
[1]
  %Inh: 0%
[2]
  %Inh: 59%
[3]
  %Inh: 55%
[4]
  %Inh: 92.1%
[5]
  %Inh: 52%
[6]
  %Inh: 0%
[7]
  %Inh: 0%
[8]
  %Inh: 0%
[9]
  %Inh: 82%
[10]
  %Inh: 43%
[11]
  %Inh: 15%
[12]
  %Inh: 0%
[13]
  %Inh: 66%
[14]
  %Inh: 83%
[15]
  %Inh: 42%
[16]
  %Inh: 8%
[17]
  %Inh: 1%
[18]
  %Inh: 91.9%
[19]
  %Inh: 68%
[20]
  %Inh: 48%

## O=C(Nc1n[nH]c2cc(-c3ccoc3)ccc12)C1CC1 [SB-738481]
[1]
  %Inh: 13%
[2]
  %Inh: 1%
[3]
  %Inh: 2%
[4]
  %Inh: 0%
[5]
  %Inh: 2%
[6]
  %Inh: 65%
[7]
  %Inh: 27%
[8]
  %Inh: 15%
[9]
  %Inh: 15%
[10]
  %Inh: 0%
[11]
  %Inh: 0%
[12]
  %Inh: 0%
[13]
  %Inh: 0%
[14]
  %Inh: 0%
[15]
  %Inh: 5%
[16]
  %Inh: 7%
[17]
  %Inh: 0%
[18]
  %Inh: 42%
[19]
  %Inh: 0%
[20]
  %Inh: 0%

## CN(C)Cc1ccc(-c2ccc3c(Nc4ccc(Oc5ccccn5)cc4)ccnc3c2)o1 [GW567148]
[1]
  %Inh: 0%
[2]
  %Inh: 0%
[3]
  %Inh: 0%
[4]
  %Inh: 0%
[5]
  %Inh: 23%
[6]
  %Inh: 0%
[7]
  %Inh: 0%
[8]
  %Inh: 0%
[9]
  %Inh: 7%
[10]
  %Inh: 49%
[11]
  %Inh: 0%
[12]
  %Inh: 0%
[13]
  %Inh: 0%
[14]
  %Inh: 19%
[15]
  %Inh: 0%
[16]
  %Inh: 0%
[17]
  %Inh: 0%
[18]
  %Inh: 20%
[19]
  %Inh: 29%
[20]
  %Inh: 40%

## COc1ccc(CNC(=O)NC2CCN(c3ccnc(Nc4ccc(F)cc4)n3)CC2)cc1 [GSK1379788]
[1]
  %Inh: 0%
[2]
  %Inh: 0%
[3]
  %Inh: 21%
[4]
  %Inh: 0%
[5]
  %Inh: 0%
[6]
  %Inh: 0%
[7]
  %Inh: 0%
[8]
  %Inh: 0%
[9]
  %Inh: 2%
[10]
  %Inh: 0%
[11]
  %Inh: 2%
[12]
  %Inh: 18%
[13]
  %Inh: 0%
[14]
  %Inh: 0%
[15]
  %Inh: 0%
[16]
  %Inh: 0%
[17]
  %Inh: 0%
[18]
  %Inh: 0%
[19]
  %Inh: 9%
[20]
  %Inh: 2%

## COc1cccc(NC(=O)NC2CCN(c3ccnc(Nc4cc(OC)c(OC)c(OC)c4)n3)C2)c1 (centres unmarked) [GSK1379763]
[1]
  %Inh: 0%
[2]
  %Inh: 0%
[3]
  %Inh: 28%
[4]
  %Inh: 0%
[5]
  %Inh: 0%
[6]
  %Inh: 0%
[7]
  %Inh: 0%
[8]
  %Inh: 0%
[9]
  %Inh: 38%
[10]
  %Inh: 5%
[11]
  %Inh: 1%
[12]
  %Inh: 4%
[13]
  %Inh: 0%
[14]
  %Inh: 28%
[15]
  %Inh: 0%
[16]
  %Inh: 10%
[17]
  %Inh: 0%
[18]
  %Inh: 0%
[19]
  %Inh: 0%
[20]
  %Inh: 9%

## Cc1cccc(Nc2nc(N[C@H]3CCNC3)ncc2C(N)=O)c1.Cl [GSK2197149]
[1]
  %Inh: 10%
[2]
  %Inh: 9%
[3]
  %Inh: 81%
[4]
  %Inh: 0%
[5]
  %Inh: 90%
[6]
  %Inh: 39%
[7]
  %Inh: 0%
[8]
  %Inh: 5%
[9]
  %Inh: 18%
[10]
  %Inh: 0%
[11]
  %Inh: 23%
[12]
  %Inh: 0%
[13]
  %Inh: 0%
[14]
  %Inh: 0%
[15]
  %Inh: 0%
[16]
  %Inh: 20%
[17]
  %Inh: 0%
[18]
  %Inh: 78%
[19]
  %Inh: 47%
[20]
  %Inh: 6%

## CN(C)S(=O)(=O)c1cc(-c2ccc3nccc(-c4cccc(S(N)(=O)=O)c4)c3c2)cnc1N [GSK1669921]
[1]
  %Inh: 0%
[2]
  %Inh: 0%
[3]
  %Inh: 0%
[4]
  %Inh: 0%
[5]
  %Inh: 0%
[6]
  %Inh: 18%
[7]
  %Inh: 0%
[8]
  %Inh: 7%
[9]
  %Inh: 2%
[10]
  %Inh: 12%
[11]
  %Inh: 0%
[12]
  %Inh: 0%
[13]
  %Inh: 0%
[14]
  %Inh: 26%
[15]
  %Inh: 0%
[16]
  %Inh: 0%
[17]
  %Inh: 0%
[18]
  %Inh: 13%
[19]
  %Inh: 42%
[20]
  %Inh: 9%

## CSc1cccc2c(-c3ccncn3)c(-c3ccc(F)cc3)nn12 [GW514786]
[1]
  %Inh: 38%
[2]
  %Inh: 10%
[3]
  %Inh: 42%
[4]
  %Inh: 0%
[5]
  %Inh: 9%
[6]
  %Inh: 0%
[7]
  %Inh: 0%
[8]
  %Inh: 0%
[9]
  %Inh: 8%
[10]
  %Inh: 0%
[11]
  %Inh: 31%
[12]
  %Inh: 28%
[13]
  %Inh: 24%
[14]
  %Inh: 6%
[15]
  %Inh: 0%
[16]
  %Inh: 0%
[17]
  %Inh: 0%
[18]
  %Inh: 0%
[19]
  %Inh: 8%
[20]
  %Inh: 6%

## Cc1ccc(C(=O)N2CC[C@@H](O)C2)cc1-n1c(C)cc(OCc2ccc(F)cc2F)c(Br)c1=O
[1]
  %Inh: 0%
[2]
  %Inh: 0%
[3]
  %Inh: 7%
[4]
  %Inh: 0%
[5]
  %Inh: 0%
[6]
  %Inh: 31%
[7]
  %Inh: 57%
[8]
  %Inh: 0%
[9]
  %Inh: 1%
[10]
  %Inh: 0%
[11]
  %Inh: 0%
[12]
  %Inh: 16%
[13]
  %Inh: 0%
[14]
  %Inh: 0%
[15]
  %Inh: 20%
[16]
  %Inh: 13%
[17]
  %Inh: 0%
[18]
  %Inh: 0%
[19]
  %Inh: 0%
[20]
  %Inh: 0%

Source: article PMC5540273 (PLoS ONE, 2017)
